From publication PMC7862700, “An all-to-all approach to the identification of sequence-specific readers for epigenetic DNA modifications on cytosine”

Columns and labels:
Assay in all cases: DAPPL (digital affinity profiling via proximity ligation, sequencing); 10 mM Tris-HCl pH 7.5, 50 mM NaCl, 1 mM DTT, 4% glycerol, room temperature, 30 min; GST-TFs on glutathione beads, 16-mer random dsDNA library, 0.1% formaldehyde crosslink after washing; high values mean tight binding
FLI1 = target: T1, FLI1 (Homo sapiens, UniProt Q01543 1-452); details: protein: recombinant; tags: N-terminal GST; dsDNA, one strand shown
T1 sequence: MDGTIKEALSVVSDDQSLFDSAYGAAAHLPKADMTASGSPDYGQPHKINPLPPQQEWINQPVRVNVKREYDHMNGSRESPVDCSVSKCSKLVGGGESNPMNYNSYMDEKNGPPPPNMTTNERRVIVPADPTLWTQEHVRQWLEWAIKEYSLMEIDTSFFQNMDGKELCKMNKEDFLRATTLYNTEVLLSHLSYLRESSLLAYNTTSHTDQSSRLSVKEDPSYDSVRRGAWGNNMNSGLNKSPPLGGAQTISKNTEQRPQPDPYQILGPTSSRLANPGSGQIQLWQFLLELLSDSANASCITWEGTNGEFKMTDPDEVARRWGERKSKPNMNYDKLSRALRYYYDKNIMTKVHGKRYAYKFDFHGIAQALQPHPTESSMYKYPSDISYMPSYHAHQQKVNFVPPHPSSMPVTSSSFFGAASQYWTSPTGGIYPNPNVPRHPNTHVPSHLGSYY
Method in brief: (§1)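 GST fusions of human transcription factors were expressed in yeast and captured with glutathione beads. Once given DNA barcodes and pooled alongside a tag-only sample, they were incubated for 30 min at room temperature with 200 nmole of a random double-stranded 16-mer DNA library in Tris/NaCl/DTT/glycerol buffer, then washed, crosslinked (0.1% formaldehyde), proximity-ligated, PCR-amplified and sequenced on an Illumina NextSeq500. The binding signal of each hexamer is its read frequency for a factor divided by its frequency for the tag-only sample.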

ELK1 = target: T2, ELK1 (Homo sapiens, UniProt P19419 1-428); details: protein: recombinant; tags: N-terminal GST; dsDNA, one strand shown
T2 sequence: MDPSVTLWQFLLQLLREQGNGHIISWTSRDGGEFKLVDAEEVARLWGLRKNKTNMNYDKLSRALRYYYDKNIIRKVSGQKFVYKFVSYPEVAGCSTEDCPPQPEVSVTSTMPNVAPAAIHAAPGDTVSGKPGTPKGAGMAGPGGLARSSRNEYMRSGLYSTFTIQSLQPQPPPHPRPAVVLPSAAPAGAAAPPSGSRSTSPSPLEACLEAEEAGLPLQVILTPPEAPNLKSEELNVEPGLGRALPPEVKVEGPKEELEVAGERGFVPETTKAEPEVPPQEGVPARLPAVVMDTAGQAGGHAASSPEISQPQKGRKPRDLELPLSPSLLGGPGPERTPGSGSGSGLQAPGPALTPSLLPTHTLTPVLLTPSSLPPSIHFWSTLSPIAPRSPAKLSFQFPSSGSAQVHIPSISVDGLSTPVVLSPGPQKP
Method in brief: as §1

GABPA = target: T3, GABPA (Homo sapiens, UniProt Q06546 1-454); details: protein: recombinant; tags: N-terminal GST; dsDNA, one strand shown
T3 sequence: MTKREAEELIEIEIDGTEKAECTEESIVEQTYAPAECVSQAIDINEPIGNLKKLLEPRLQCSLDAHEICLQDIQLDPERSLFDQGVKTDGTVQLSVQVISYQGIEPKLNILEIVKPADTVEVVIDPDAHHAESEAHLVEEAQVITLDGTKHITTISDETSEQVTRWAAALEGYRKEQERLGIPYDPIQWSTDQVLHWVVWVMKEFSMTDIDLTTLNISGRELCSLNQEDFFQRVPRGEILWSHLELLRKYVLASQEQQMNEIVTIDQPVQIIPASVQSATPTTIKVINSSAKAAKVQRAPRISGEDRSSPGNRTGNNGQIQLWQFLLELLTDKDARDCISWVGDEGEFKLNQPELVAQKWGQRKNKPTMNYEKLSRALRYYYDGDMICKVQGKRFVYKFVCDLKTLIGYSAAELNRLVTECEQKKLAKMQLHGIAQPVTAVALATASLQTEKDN
Method in brief: as §1

ERG = target: T4, ERG (Homo sapiens, UniProt P11308 1-479); details: protein: recombinant; tags: N-terminal GST; dsDNA, one strand shown
T4 sequence: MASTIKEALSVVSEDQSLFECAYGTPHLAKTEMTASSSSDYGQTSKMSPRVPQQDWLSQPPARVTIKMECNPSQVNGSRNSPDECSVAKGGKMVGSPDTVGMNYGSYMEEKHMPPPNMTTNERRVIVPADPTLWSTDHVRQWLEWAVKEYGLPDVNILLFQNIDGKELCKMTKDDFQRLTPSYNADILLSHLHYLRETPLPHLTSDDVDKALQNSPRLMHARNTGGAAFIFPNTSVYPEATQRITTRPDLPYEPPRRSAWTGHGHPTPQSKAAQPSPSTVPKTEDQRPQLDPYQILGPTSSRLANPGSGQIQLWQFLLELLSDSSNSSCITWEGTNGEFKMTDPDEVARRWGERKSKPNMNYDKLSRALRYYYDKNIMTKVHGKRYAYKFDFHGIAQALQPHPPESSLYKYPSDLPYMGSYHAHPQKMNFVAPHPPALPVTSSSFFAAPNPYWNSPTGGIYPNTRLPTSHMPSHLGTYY
Method in brief: as §1

ELF1 = ELF1 (Homo sapiens, UniProt P32519 1-619); details: protein: recombinant; tags: N-terminal GST; dsDNA, one strand shown
Method in brief: as §1

EHF = target: T5, EHF (Homo sapiens, UniProt Q9NZC4 1-300); details: protein: recombinant; tags: N-terminal GST; dsDNA, one strand shown
T5 sequence: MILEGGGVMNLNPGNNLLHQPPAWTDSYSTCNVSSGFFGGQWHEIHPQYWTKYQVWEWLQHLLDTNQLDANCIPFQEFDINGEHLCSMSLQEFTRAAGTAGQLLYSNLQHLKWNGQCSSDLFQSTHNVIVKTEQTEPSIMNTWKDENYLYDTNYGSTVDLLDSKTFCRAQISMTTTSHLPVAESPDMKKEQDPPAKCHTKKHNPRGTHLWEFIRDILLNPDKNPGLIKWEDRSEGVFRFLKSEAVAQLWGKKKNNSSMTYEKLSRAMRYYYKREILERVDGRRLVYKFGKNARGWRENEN
Method in brief: as §1

SPI1 = SPI1 (Homo sapiens, UniProt P17947 1-270); details: protein: recombinant; tags: N-terminal GST; dsDNA, one strand shown
Method in brief: as §1

SPIB = SPIB (Homo sapiens, UniProt Q01892 1-262); details: protein: recombinant; tags: N-terminal GST; dsDNA, one strand shown
Method in brief: as §1

ELK3 = target: T6, ELK3 (Homo sapiens, UniProt P41970 1-407); details: protein: recombinant; tags: N-terminal GST; dsDNA, one strand shown
T6 sequence: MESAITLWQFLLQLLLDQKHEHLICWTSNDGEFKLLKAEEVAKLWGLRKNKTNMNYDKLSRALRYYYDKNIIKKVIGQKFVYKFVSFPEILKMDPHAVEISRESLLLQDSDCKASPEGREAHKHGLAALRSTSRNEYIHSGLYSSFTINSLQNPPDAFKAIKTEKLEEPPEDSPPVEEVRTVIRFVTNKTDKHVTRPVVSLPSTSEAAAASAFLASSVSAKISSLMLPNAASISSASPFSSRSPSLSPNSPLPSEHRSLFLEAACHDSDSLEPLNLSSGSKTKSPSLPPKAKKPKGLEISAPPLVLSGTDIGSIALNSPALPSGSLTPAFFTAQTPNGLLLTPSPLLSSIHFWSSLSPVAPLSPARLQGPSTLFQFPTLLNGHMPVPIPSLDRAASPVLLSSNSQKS
Method in brief: as §1

FEV = target: T7, FEV (Homo sapiens, UniProt Q99581 1-238); details: protein: recombinant; tags: N-terminal GST; dsDNA, one strand shown
T7 sequence: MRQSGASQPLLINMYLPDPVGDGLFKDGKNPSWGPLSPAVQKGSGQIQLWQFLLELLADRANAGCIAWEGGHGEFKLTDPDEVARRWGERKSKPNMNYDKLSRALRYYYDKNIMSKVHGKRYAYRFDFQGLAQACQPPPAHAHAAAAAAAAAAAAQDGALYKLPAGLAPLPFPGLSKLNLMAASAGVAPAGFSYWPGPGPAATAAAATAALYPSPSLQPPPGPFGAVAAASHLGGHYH
Method in brief: as §1

ETV5 = ETV5 (Homo sapiens, UniProt P41161 1-510); details: protein: recombinant; tags: N-terminal GST; dsDNA, one strand shown
Method in brief: as §1

HSF1 = HSF1 (Homo sapiens, UniProt Q00613 1-529); details: protein: recombinant; tags: N-terminal GST; chain copies: 3; dsDNA, one strand shown
Method in brief: as §1

SPIC = target: T8, SPIC (Homo sapiens, UniProt Q8N5J4 1-248); details: protein: recombinant; tags: N-terminal GST; dsDNA, one strand shown
T8 sequence: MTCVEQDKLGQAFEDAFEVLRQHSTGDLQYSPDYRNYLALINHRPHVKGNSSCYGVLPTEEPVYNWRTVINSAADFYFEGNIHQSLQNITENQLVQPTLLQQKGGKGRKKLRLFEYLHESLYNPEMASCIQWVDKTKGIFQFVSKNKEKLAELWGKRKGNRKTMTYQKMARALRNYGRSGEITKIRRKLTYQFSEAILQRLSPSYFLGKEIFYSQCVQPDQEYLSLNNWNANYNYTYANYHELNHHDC
Method in brief: as §1

ELF4 = ELF4 (Homo sapiens, UniProt Q99607 1-663); details: protein: recombinant; tags: N-terminal GST; dsDNA, one strand shown
Method in brief: as §1

ELK4 = target: T9, ELK4 (Homo sapiens, UniProt P28324-2 1-405); details: protein: recombinant; tags: N-terminal GST; dsDNA, one strand shown
T9 sequence: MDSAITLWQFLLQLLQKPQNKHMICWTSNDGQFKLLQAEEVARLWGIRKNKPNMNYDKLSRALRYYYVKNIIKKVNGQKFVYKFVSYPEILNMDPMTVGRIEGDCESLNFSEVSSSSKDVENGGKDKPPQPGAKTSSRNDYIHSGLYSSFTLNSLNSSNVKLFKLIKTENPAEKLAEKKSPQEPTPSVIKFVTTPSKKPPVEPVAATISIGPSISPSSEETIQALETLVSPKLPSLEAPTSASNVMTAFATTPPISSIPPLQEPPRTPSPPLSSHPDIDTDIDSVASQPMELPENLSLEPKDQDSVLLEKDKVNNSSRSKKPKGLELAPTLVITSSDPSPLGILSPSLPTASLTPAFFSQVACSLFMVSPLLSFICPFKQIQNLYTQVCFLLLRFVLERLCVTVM
Method in brief: as §1

ETV2 = target: T10, ETV2 (Homo sapiens, UniProt O00321 1-342); details: protein: recombinant; tags: N-terminal GST; dsDNA, one strand shown
T10 sequence: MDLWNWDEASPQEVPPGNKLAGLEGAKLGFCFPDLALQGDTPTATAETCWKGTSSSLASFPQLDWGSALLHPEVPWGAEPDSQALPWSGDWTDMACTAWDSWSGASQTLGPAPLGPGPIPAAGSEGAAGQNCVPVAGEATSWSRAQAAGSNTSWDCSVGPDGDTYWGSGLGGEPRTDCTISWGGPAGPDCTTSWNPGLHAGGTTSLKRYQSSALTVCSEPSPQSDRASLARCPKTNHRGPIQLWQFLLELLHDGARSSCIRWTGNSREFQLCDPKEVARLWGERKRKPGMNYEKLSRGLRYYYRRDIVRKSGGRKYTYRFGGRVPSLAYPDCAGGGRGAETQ
Method in brief: as §1

ELF3 = target: T11, ELF3 (Homo sapiens, UniProt P78545 1-371); details: protein: recombinant; tags: N-terminal GST; dsDNA, one strand shown
T11 sequence: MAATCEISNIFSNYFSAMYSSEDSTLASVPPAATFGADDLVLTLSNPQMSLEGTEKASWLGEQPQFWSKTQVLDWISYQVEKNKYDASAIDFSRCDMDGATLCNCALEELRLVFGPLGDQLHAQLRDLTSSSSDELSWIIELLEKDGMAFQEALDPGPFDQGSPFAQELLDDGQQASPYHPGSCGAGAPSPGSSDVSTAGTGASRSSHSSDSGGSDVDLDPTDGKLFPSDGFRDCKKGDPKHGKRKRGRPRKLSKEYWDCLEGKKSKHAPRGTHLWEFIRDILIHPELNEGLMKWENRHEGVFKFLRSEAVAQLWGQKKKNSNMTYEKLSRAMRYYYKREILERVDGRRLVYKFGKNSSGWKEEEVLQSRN
Method in brief: as §1

CRX = CRX (Homo sapiens, UniProt O43186 1-299); details: protein: recombinant; tags: N-terminal GST; dsDNA, one strand shown
Method in brief: as §1

ETV1 = ETV1 (Homo sapiens, UniProt P50549 1-477); details: protein: recombinant; tags: N-terminal GST; dsDNA, one strand shown
Method in brief: as §1

ELF4, sequence (Q99607 whole entry): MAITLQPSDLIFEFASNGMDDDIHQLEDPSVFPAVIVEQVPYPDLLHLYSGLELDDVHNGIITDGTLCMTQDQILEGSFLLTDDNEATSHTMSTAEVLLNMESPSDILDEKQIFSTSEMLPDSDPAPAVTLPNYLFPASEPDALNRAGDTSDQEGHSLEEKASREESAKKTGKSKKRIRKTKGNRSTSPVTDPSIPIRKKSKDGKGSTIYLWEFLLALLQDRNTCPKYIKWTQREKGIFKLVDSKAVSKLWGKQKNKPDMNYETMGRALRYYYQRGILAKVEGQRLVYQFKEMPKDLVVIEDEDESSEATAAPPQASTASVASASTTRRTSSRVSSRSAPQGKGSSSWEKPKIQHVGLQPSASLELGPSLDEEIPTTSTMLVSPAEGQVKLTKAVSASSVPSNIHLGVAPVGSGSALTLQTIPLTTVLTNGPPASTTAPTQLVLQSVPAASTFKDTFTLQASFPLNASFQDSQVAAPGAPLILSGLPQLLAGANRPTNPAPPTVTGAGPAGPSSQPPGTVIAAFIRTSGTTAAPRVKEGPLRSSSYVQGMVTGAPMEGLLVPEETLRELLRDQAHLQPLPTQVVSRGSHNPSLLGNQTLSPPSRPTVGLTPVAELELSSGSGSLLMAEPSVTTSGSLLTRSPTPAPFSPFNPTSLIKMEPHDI
SPIB, sequence (Q01892 whole entry): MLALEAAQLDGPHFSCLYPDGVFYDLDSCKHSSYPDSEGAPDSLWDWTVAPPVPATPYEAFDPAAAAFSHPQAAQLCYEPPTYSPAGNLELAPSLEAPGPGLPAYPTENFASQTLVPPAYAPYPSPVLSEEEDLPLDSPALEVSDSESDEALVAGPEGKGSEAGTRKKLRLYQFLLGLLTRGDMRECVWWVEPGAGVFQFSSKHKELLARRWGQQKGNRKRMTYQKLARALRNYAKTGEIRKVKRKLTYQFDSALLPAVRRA
ELF1, sequence (P32519 whole entry): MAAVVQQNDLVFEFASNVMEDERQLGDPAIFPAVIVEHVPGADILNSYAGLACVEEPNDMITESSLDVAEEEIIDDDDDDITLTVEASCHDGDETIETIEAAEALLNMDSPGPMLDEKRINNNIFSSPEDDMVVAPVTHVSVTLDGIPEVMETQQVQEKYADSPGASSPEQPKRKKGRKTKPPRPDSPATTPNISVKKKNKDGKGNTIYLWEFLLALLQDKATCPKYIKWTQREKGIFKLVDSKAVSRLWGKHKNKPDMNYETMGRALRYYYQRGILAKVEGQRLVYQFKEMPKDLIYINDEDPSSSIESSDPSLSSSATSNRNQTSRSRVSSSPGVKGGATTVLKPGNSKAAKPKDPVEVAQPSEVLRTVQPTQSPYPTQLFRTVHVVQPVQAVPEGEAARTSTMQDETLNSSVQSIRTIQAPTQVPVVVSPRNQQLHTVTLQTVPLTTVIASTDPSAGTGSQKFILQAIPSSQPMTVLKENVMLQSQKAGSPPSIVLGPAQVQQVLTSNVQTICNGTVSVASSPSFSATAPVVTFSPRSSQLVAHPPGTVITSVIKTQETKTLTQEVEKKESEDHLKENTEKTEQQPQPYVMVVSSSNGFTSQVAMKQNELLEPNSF
ETV1, sequence (P50549 whole entry): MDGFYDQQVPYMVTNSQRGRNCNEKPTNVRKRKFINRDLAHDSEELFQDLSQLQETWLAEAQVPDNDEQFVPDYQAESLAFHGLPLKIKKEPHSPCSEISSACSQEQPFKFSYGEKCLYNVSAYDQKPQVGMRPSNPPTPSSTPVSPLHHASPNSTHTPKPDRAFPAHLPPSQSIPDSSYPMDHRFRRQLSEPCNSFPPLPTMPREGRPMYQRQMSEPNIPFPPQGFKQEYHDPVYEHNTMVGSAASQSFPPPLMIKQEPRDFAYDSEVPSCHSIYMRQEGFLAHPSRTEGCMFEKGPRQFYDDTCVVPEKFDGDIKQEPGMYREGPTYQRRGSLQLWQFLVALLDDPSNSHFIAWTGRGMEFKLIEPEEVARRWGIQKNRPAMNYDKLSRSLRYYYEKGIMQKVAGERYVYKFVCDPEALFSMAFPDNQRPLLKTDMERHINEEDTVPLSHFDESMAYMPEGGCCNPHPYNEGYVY
CRX, sequence (O43186 whole entry): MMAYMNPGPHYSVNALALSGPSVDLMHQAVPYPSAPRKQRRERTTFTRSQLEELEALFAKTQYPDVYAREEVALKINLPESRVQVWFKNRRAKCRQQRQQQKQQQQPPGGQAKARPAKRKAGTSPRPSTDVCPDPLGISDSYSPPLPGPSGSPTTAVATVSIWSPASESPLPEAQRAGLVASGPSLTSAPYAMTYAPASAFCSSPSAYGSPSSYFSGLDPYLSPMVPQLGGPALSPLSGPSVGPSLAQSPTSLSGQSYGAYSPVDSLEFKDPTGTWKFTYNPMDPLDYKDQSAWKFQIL
ETV5, sequence (P41161 whole entry): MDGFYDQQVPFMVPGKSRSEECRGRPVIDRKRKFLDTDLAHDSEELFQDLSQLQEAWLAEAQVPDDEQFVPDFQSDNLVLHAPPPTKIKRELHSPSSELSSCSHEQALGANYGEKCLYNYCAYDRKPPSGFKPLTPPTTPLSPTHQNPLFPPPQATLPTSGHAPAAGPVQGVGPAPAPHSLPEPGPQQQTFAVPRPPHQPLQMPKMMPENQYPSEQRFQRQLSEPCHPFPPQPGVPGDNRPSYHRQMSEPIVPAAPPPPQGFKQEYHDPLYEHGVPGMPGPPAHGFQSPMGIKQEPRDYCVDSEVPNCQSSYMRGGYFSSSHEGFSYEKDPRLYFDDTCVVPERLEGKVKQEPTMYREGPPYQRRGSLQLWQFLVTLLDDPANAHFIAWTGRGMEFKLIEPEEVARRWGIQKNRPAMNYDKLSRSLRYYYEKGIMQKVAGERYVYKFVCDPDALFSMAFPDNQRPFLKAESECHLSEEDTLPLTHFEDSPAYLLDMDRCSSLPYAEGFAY
HSF1, sequence (Q00613 whole entry): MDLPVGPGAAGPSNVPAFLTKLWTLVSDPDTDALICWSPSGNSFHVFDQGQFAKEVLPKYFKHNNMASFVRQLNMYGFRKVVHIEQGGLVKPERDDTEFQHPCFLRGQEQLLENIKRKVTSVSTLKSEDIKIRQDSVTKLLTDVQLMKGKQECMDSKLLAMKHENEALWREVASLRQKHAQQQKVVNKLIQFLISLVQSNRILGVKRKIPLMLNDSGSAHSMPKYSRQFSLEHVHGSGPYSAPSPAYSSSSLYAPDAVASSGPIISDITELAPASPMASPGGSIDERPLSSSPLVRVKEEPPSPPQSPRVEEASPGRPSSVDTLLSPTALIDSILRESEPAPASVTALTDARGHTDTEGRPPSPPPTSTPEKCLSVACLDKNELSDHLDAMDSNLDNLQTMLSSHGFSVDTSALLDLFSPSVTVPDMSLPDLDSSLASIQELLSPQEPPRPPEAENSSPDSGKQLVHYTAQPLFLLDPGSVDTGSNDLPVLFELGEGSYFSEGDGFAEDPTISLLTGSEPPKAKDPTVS

ATATAG
binding signal (FLI1): 1.15 fold enrichment (6-mer frequency, TF over GST control) | binding signal (ELK1): 1.17 fold enrichment (6-mer frequency, TF over GST control) | binding signal (GABPA): 1.29 fold enrichment (6-mer frequency, TF over GST control) | binding signal (ERG): 1.19 fold enrichment (6-mer frequency, TF over GST control) | binding signal (ELF1): 1.17 fold enrichment (6-mer frequency, TF over GST control) | binding signal (EHF): 1.22 fold enrichment (6-mer frequency, TF over GST control) | binding signal (SPI1): 1.2 fold enrichment (6-mer frequency, TF over GST control) | binding signal (SPIB): 1.2 fold enrichment (6-mer frequency, TF over GST control) | binding signal (ELK3): 1.23 fold enrichment (6-mer frequency, TF over GST control) | binding signal (FEV): 1.1 fold enrichment (6-mer frequency, TF over GST control) | binding signal (ETV5): 1.24 fold enrichment (6-mer frequency, TF over GST control) | binding signal (HSF1): 1.19 fold enrichment (6-mer frequency, TF over GST control) | binding signal (SPIC): 1.2 fold enrichment (6-mer frequency, TF over GST control) | binding signal (ELF4): 1.09 fold enrichment (6-mer frequency, TF over GST control) | binding signal (ELK4): 1.19 fold enrichment (6-mer frequency, TF over GST control) | binding signal (ETV2): 1.07 fold enrichment (6-mer frequency, TF over GST control) | binding signal (ELF3): 1.28 fold enrichment (6-mer frequency, TF over GST control) | binding signal (CRX): 1.26 fold enrichment (6-mer frequency, TF over GST control) | binding signal (ETV1): 1.17 fold enrichment (6-mer frequency, TF over GST control)
